In PubChem BioAssay (EPA / NIEHS):
Activity calls are given as the source filed them. How the source made its calls: active means hit-call score of the fitted dose curve at least 0.9, where 1 is the maximum; inactive means score below 0.9.

Key:
Conditions in all cases: mRNA level, 48 h; actives raise or lower the signal
[1] = read-out: ABC Transporter (ABCC2), ABCC2 (gene 1244); assay: LTEA_HepaRG_ABCC2: Life Technologies and Expression Analysis (LTEA) Assay for ABC Transporter (ABCC2) using HepaRG (AID 2283464)
Summary of the method: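 Gene expression of ABCC2 was determined by qRT-PCR in HepaRG cells exposed 48 h to chemicals (highest 100 uM, half-log dilutions). Activity was fitted in both directions relative to 0.5% DMSO vehicle.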

[2] = read-out: Broad substrate specificity ATP-binding cassette transporter ABCG2 (Homo sapiens) (UniProt Q9UNQ0); assay: LTEA_HepaRG_ABCG2: Life Technologies and Expression Analysis (LTEA) Assay for ABC Transporter (ABCG2) using HepaRG (AID 2283465)
Summary of the method: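 ABCG2 transcript was quantified by TaqMan qRT-PCR against three housekeeping genes in HepaRG cells. Cells were treated in duplicate for 48 h across an 8-point half-log series up to 100 uM, with 0.5% DMSO vehicle. Gain or loss versus DMSO was fit.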

[3] = read-out: ATP-citrate lyase (ACLY), ACLY (gene 47); assay: LTEA_HepaRG_ACLY: Life Technologies and Expression Analysis (LTEA) Assay for ATP-citrate lyase (ACLY) using HepaRG (AID 2283466)
Summary of the method: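 ACLY mRNA quantified by qRT-PCR on Fluidigm arrays against three housekeeping genes, after 48 h chemical treatment of HepaRG cells (top concentration 100 uM, half-log steps, 0.5% DMSO vehicle). Up- or down-regulation fitted relative to DMSO.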

[4] = read-out: Peroxisomal acyl-coenzyme A oxidase 1 (ACOX1) gene, ACOX1 (gene 51); assay: LTEA_HepaRG_ACOX1: Life Technologies and Expression Analysis (LTEA) Assay for Peroxisomal acyl-coenzyme A oxidase 1 (ACOX1) gene using HepaRG (AID 2283467)
Description: (§1) LTEA_HepaRG is a cell based, multiplexed-readout assay that uses HepaRG, a human liver cell line, with measurements taken at 48 hours after chemical dosing on a 96-well plate.LTEA_HepaRG_ACOX1 is one of 102 assay component(s) measured in the LTEA HepaRG cell culture assay. It is a marker of Steatosis.Data from the assay component LTEA_HepaRG_ACOX1 was analyzed into 1 endpoint. This assay endpoint, LTEA_HepaRG_ACOX1, was analyzed with bidirectional fitting relative to DMSO as the negative control and baseline of activity. Using a type of inducible reporter, measures of mRNA induction for gain or loss-of-signal activity can be used to understand regulation of transcription factor activity. To generalize the intended target to other relatable targets, this assay endpoint is annotated to the oxidase intended target family, where the subfamily is steatosis.
(§2) A total of 1060 chemcials from the ToxCast library were tested in eight-point concentration-response experiments. Cell culture and cytotoxicity assays were conducted at Thermo Fisher Scientific's Custom Services facility (Madison, WI). […] Fluidigm's 96.96 Dynamic ArrayTM (Fluidigm, Amsterdam, the Netherlands) technology was used for gene expression analyses by quantitative reverse transcription polymerase chain reaction (qRT-PCR, performed by Quintiles/Expression Analysis, Durham, NC)89. […]

[5] = read-out: Alkaline Phosphatase, Placental (ALPP) gene, ALPP (gene 250); assay: LTEA_HepaRG_ALPP: Life Technologies and Expression Analysis (LTEA) Assay for Alkaline Phosphatase, Placental (ALPP) gene using HepaRG (AID 2283468)
Summary of the method: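 Expression of ALPP was quantified by qRT-PCR against three housekeeping genes in human HepaRG cultures treated for 48 h with an eight-point concentration series up to 100 uM. Activity in either direction was fitted relative to 0.5% DMSO.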

[6] = read-out: Bcl-2 (BAD) gene, BAD (gene 572); assay: LTEA_HepaRG_BAD: Life Technologies and Expression Analysis (LTEA) Assay for Bcl-2 (BAD) gene using HepaRG (AID 2283469)
Description: as §1, with “plate.LTEA_HepaRG_BAD” for “plate.LTEA_HepaRG_ACOX1”, “Cell proliferation, survival, death.Data” for “Steatosis.Data”, “LTEA_HepaRG_BAD” for “LTEA_HepaRG_ACOX1”, “LTEA_HepaRG_BAD,” for “LTEA_HepaRG_ACOX1,”, “cell cycle” for “oxidase”, “Cell proliferation, survival, death.” for “steatosis.”
as §2

[7] = read-out: Bcl-2 (BAX) gene, BAX (gene 581); assay: LTEA_HepaRG_BAX: Life Technologies and Expression Analysis (LTEA) Assay for Bcl-2 (BAX) gene using HepaRG (AID 2283470)
Description: as §1, with “plate.LTEA_HepaRG_BAX” for “plate.LTEA_HepaRG_ACOX1”, “Cell proliferation, survival, death.Data” for “Steatosis.Data”, “LTEA_HepaRG_BAX” for “LTEA_HepaRG_ACOX1”, “LTEA_HepaRG_BAX,” for “LTEA_HepaRG_ACOX1,”, “cell cycle” for “oxidase”, “Cell proliferation, survival, death.” for “steatosis.”
as §2

[8] = read-out: adenosine kinase (ADK) gene, ADK (gene 132); assay: LTEA_HepaRG_ADK: Life Technologies and Expression Analysis (LTEA) Assay for adenosine kinase (ADK) gene using HepaRG (AID 2283471)
Description: as §1, with “plate.LTEA_HepaRG_ADK” for “plate.LTEA_HepaRG_ACOX1”, “LTEA_HepaRG_ADK” for “LTEA_HepaRG_ACOX1”, “LTEA_HepaRG_ADK,” for “LTEA_HepaRG_ACOX1,”, “kinase” for “oxidase”
as §2

[9] = read-out: Alpha-fetoprotein (AFP) gene, AFP (gene 174); assay: LTEA_HepaRG_AFP: Life Technologies and Expression Analysis (LTEA) Assay for Alpha-fetoprotein (AFP) gene using HepaRG (AID 2283472)
Summary of the method: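 qRT-PCR (Fluidigm TaqMan) readout of AFP transcript, normalized to three housekeeping genes, fitted bidirectionally against 0.5% DMSO baseline. HepaRG cells received chemicals for 48 h in serum-free induction medium, top concentration 100 uM, half-log steps.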

[10] = read-out: BCL2L11 (gene 10018); assay: LTEA_HepaRG_BCL2L11: Life Technologies and Expression Analysis (LTEA) Assay for Bcl-2 (BCL2L11) gene using HepaRG (AID 2283473)
Summary of the method: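 Cells were plated, cultured 48 h, switched to serum-free induction medium, then dosed in duplicate for 48 h at eight half-log concentrations up to 100 uM. Lysates underwent RNA isolation and TaqMan qRT-PCR; gain or loss versus DMSO was fitted.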

Measured: outcome

Broad substrate specificity ATP-binding cassette transporter ABCG2 (Homo sapiens), sequence (Q9UNQ0 whole entry, looked up): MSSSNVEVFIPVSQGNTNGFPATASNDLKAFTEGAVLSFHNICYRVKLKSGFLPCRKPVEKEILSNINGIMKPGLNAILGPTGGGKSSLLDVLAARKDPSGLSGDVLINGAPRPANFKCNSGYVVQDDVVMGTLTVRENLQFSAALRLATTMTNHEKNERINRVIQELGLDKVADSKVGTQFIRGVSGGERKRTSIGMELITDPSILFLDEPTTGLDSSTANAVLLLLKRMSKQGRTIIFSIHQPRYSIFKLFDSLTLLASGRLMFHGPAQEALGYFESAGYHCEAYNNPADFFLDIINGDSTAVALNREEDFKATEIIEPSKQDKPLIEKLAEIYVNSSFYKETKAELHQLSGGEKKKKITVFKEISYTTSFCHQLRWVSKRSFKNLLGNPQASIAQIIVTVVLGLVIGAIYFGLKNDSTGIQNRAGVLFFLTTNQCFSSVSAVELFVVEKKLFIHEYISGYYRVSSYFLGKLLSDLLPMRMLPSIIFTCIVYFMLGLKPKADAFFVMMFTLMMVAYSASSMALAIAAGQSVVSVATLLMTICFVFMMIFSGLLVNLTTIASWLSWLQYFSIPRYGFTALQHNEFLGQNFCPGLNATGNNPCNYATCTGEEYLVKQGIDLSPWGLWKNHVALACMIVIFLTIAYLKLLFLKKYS

CS(=O)(=O)OCCCCOS(C)(=O)=O
inactive: all assays above
